Laboratory results published in ChEMBL document CHEMBL2218924, “A broad activity screen in support of a chemogenomic map for kinase signalling research and drug discovery” (Biochem J, 2013).

Key:
[1] = target: T1, Serine/threonine-protein kinase Chk1 (Homo sapiens) (UniProt O14757); details: at 1 µM
T1 sequence (whole entry): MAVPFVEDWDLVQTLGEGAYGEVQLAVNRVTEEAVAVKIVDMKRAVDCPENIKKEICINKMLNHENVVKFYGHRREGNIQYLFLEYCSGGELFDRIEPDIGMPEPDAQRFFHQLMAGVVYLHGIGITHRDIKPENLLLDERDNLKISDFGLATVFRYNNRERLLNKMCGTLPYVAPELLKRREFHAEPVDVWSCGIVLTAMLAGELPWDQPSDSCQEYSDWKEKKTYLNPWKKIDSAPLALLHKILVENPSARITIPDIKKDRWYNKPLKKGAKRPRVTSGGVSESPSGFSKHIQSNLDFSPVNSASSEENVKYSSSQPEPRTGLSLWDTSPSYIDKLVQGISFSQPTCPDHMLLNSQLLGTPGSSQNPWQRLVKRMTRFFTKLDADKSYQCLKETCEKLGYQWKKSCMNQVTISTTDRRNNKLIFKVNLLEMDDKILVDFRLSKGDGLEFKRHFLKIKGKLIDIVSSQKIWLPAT

[2] = target: T1, Serine/threonine-protein kinase Chk1 (Homo sapiens); details: at 10 µM
[3] = target: Casein kinase I isoform gamma-1 (Homo sapiens) (UniProt Q9HCP0); details: at 1 µM
Chain of Casein kinase I isoform gamma-1 (Homo sapiens) (Q9HCP0 whole entry, looked up, canonical isoform): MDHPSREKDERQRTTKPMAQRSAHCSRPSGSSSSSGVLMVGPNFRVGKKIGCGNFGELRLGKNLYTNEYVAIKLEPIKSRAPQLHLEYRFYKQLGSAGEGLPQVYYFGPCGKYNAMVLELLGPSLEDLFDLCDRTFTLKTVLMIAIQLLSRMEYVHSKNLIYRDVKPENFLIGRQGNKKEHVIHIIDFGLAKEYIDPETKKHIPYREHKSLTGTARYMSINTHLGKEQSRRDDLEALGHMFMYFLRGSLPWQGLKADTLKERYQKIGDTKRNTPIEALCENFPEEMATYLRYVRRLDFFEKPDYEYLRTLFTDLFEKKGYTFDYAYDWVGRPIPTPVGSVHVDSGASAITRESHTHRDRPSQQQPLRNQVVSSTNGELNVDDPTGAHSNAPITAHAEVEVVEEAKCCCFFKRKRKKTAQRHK

[4] = target: Casein kinase I isoform gamma-1 (Homo sapiens) (UniProt Q9HCP0); details: at 10 µM
[5] = target: Casein kinase I isoform delta (Homo sapiens) (UniProt P48730); details: at 1 µM
Chain of Casein kinase I isoform delta (Homo sapiens) (P48730 whole entry, looked up, canonical isoform): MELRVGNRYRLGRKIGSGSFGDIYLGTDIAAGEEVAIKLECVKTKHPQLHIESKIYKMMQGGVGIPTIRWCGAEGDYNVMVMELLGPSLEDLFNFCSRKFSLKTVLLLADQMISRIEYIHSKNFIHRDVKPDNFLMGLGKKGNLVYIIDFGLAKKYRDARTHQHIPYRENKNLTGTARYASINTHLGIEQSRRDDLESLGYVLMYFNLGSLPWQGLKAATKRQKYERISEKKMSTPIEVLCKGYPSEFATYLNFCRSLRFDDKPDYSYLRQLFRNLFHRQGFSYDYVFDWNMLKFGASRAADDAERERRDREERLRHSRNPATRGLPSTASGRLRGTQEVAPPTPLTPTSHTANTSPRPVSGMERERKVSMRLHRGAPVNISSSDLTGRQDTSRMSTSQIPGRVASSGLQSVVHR

[6] = target: Casein kinase I isoform delta (Homo sapiens) (UniProt P48730); details: at 10 µM
[7] = target: T2, CDK9/cyclin T1 (Homo sapiens) (UniProt O60563+P50750); details: at 1 µM
[8] = target: T2, CDK9/cyclin T1 (Homo sapiens); details: at 10 µM
[9] = target: Serine/threonine-protein kinase Chk2 (Homo sapiens) (UniProt O96017); details: at 1 µM
Chain of Serine/threonine-protein kinase Chk2 (Homo sapiens) (O96017 whole entry): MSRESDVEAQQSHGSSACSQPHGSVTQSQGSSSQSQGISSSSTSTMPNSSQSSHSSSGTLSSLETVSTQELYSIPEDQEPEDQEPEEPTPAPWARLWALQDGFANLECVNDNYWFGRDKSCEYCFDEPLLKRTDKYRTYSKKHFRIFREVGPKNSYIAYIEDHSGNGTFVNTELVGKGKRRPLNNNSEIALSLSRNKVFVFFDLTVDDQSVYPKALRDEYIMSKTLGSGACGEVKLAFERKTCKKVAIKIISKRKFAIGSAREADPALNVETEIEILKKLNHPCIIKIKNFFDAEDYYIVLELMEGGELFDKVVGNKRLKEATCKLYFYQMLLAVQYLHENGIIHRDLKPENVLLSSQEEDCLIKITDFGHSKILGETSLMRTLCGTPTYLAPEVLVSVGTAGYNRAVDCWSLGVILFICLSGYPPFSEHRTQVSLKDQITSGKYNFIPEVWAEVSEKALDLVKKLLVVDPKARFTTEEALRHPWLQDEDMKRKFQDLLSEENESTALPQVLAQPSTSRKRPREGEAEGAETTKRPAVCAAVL

[10] = target: Serine/threonine-protein kinase Chk2 (Homo sapiens) (UniProt O96017); details: at 10 µM

| Compound | residual activity [1] | residual activity [2] | residual activity [3] | residual activity [4] | residual activity [5] | residual activity [6] | residual activity [7] | residual activity [8] | residual activity [9] | residual activity [10] |
| --- | --- | --- | --- | --- | --- | --- | --- | --- | --- | --- |
| COc1ccc(-c2cnc3c(-c4ccsc4)cnn3c2)cc1 | 87% | 95% | 98% | 92% |  |  |  |  |  |  |
| CCN1/C(=C/C(C)=O)Sc2ccc(OC)cc21 |  |  | 69% | 21% | 29% | 4% |  |  |  |  |
| O=C1NC(=O)C(c2c[nH]c3ccccc23)=C1c1c[nH]c2ccccc12 |  | 53% |  |  |  | 56% | 36% | 5% | 73% | 25% |
| CCCCc1c(-c2ccc(OC)cc2)[nH]c2nccnc12 |  |  | 79% | 77% | 85% | 73% | 10% | 17% | 44% | 11% |
| O=c1c(-c2ccc(F)cc2)c(-c2ccncc2)[nH]n1-c1ccc(Cl)cc1 |  |  |  | 62% | 44% | 5% | 100% | 100% | 43% | 33% |
| O=C1NC(=O)C(c2cn(CCCO)c3ncccc23)=C1c1cnccn1 |  |  | 93% | 90% | 79% | 79% | 89% | 82% | 88% | 79% |
| CC(C)N(CCC(=O)c1ccc2ccccc2c1)Cc1ccccc1 |  |  | 82% |  |  |  |  |  | 100% | 72% |
| Fc1ccc(-c2nc3n(c2-c2ccncc2)CCS3)cc1 |  |  | 86% | 28% | 3% | 1% |  |  | 92% | 88% |
| CSc1nc(-c2ccc(F)cc2)c(-c2ccnc(NC(C)c3ccccc3)c2)[nH]1 (stereo unspecified) | 95% | 78% | 62% | 11% | 35% | 9% | 96% |  | 5% | 3% |
| NC(=O)c1cccc(-c2cc(Nc3ccc(OC(F)(F)F)cc3)ncn2)c1 | 99% | 96% | 94% | 63% | 90% | 74% |  | 69% | 95% | 87% |
| Nc1ncnc2[nH]nc(Nc3ccc(F)cc3)c12 |  | 60% |  | 66% | 42% | 7% | 80% | 36% | 73% | 59% |
| CN([C@@H](Cc1ccc(OS(=O)(=O)c2cccc3cnccc23)cc1)C(=O)N1CCN(c2ccccc2)CC1)S(=O)(=O)c1cccc2cnccc12 |  |  |  | 73% |  |  |  |  |  | 79% |
| N#Cc1c(NC(=O)c2cccc3ccccc23)sc2c1CCCC2 |  |  |  |  | 83% | 77% | 99% | 100% |  | 76% |
| N#C/C(=C\c1ccc(O)c(O)c1)C(=O)NCc1ccccc1 |  |  |  |  | 80% | 87% |  |  | 89% | 73% |
| O=C1Nc2ccccc2/C1=C\c1c(Cl)[nH]c2ccccc12 |  |  |  |  | 85% | 51% | 80% | 34% | 75% | 41% |
| NC(=O)c1ccc(-c2nc(-c3ccc4c(c3)OCCO4)c(-c3ccccn3)[nH]2)cc1 |  |  | 82% | 83% | 17% | 2% |  |  | 92% | 81% |

| Compound | residual activity [1] | residual activity [2] | residual activity [3] | residual activity [4] | residual activity [5] | residual activity [6] | residual activity [7] | residual activity [8] | residual activity [9] | residual activity [10] |
| --- | --- | --- | --- | --- | --- | --- | --- | --- | --- | --- |
| COc1ccc(Cl)cc1NC(=O)Nc1cc(C)nc2ccccc12 | 86% | 81% | 94% | 100% |  |  |  |  | 85% |  |
| Cn1c2ccccc2c2c3c(c4c5ccccc5n(CCC#N)c4c21)CNC3=O | 2% | 0% |  |  | 70% | 48% |  | 36% | 25% | 15% |
| O=C1Cc2c([nH]c3ccc(Br)cc23)-c2ccccc2N1 | 77% | 53% |  | 71% | 80% | 68% |  |  |  |  |
| O=C(NC(NC(=S)Nc1ccc(F)c([N+](=O)[O-])c1)C(Cl)(Cl)Cl)C(c1ccccc1)c1ccccc1 (stereo unspecified) |  |  | 94% | 55% | 45% | 64% | 101% | 95% |  | 82% |
| CC(C)[C@H](CO)Nc1nc(Nc2cc(N)cc(Cl)c2)c2ncn(C(C)C)c2n1 |  |  |  |  | 74% | 26% |  |  | 67% | 30% |
| CC(C)(C)c1nc2c3ccc(F)cc3c3c(=O)[nH]ccc3c2[nH]1 | 37% | 24% |  |  |  |  |  |  | 2% | 1% |
| COc1ccc(CNC(=O)Nc2ncc([N+](=O)[O-])s2)cc1 |  |  |  |  |  |  |  | 5% |  | 77% |
| COc1cc2nccc(Oc3ccc(NC(=O)Nc4cc(C)on4)c(Cl)c3)c2cc1OC |  |  |  |  |  |  |  | 72% | 79% | 30% |
| Oc1cccc(-c2nc(N3CCOCC3)c3oc4ncccc4c3n2)c1 | 93% | 100% | 90% | 98% | 83% | 72% |  |  | 100% | 68% |
| O=C(CCCc1ccc(-c2ccccc2F)cc1)Nc1ccc(O)cc1 | 93% | 108% | 107% | 102% | 98% | 92% | 104% |  | 91% | 72% |
| Nc1nccc(-c2c(-c3ccc(F)cc3)ncn2C2CCNCC2)n1 |  |  | 72% | 21% |  |  |  |  |  |  |
| O=S(=O)(c1cccc2cnccc12)N1CCCNCC1 |  |  | 124% | 100% |  |  | 81% | 29% |  | 54% |
| CCOC(=O)c1c(C)[nH]c(/C=C2\C(=O)Nc3ccccc32)c1C | 90% | 92% | 88% | 81% | 77% | 62% |  |  | 45% | 34% |
| COc1cc2ncnc(Nc3cccc(Cl)c3)c2cc1OC |  | 89% | 100% | 81% | 87% | 62% |  | 71% | 79% | 42% |
| c1ccc(-c2cnc(Nc3ccc(OCCN4CCCC4)cc3)s2)cc1 |  |  |  |  | 81% | 54% | 26% | 4% |  |  |
